These results are taken from PubChem BioAssay AID2417 (National Center for Advancing Translational Sciences (NCATS), 2010).

Hit rate of the full screen: of about 140,000 compounds, about 4,300 (3.1%) were called active. Roughly 21% stayed inconclusive and do not appear here. This is one part of a sample in which actives are shown more often than they occur. Values without a mark were called inactive.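 How the source made its calls: active means readout at or below -70, meaning at least 70% loss of cells showing the perinucleolar compartment, a nuclear body marking cancer cells; inconclusive means readout between -30 and a set limit; inactive means the rest.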

The nature of the assay: High Content Assay for Compounds that inhibit the Assembly of the Perinucleolar Compartment.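 Further: plate controls were DMSO wells for no effect and camptothecin positive control wells for full effect.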 As to conditions: PC3M PTB-GFP, PNC prevalence imaging, 16 h; at 10 µM; active compounds read low. In outline:
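PC3M cells stably expressing PTB-GFP, 750–1000 cells/well, treated 16 h at 37 °C with compound (23 nl of library stock), in duplicate. After paraformaldehyde fixation and Hoechst stain, imaged at 20x; PNC prevalence scored by image analysis.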
On to `Cc1nc(CNS(=O)(=O)c2cccnc2)cs1`, for which the activity change (PNC), negative = inhibition was 14.3%.

As to `C[N+]1(CC(O)COc2ccccc2)CCN(C(=O)c2ccc([N+](=O)[O-])cc2)CC1` (configuration not stated), the activity change (PNC), negative = inhibition was 13%.

Turning to `CC1(C)CC(=O)NC=C(c2ccccc2)C1`, the activity change (PNC), negative = inhibition was 20.5%.

On to `COc1cccc(/C=N\NC(=O)C2=NNC(=O)C2C)c1O` (configuration not stated), for which the activity change (PNC), negative = inhibition is -8.21%.

Consider `Cc1ccc(C)c(S(=O)(=O)N2CC(=O)Nc3ccccc32)c1`, for which the activity change (PNC), negative = inhibition was -86.7% (active).

`O=C(Cc1ccccc1)Nc1cccc(C(=O)N/N=C/c2ccco2)c1`: the activity change (PNC), negative = inhibition is -20.1%.

`CCCCN(CC)C(=O)c1ccc2c(c1)OCO2`: the activity change (PNC), negative = inhibition is 21.9%.

For the compound `COc1cc(/C=N\NC(=O)c2nonc2N)c(OC)cc1Br`, the activity change (PNC), negative = inhibition was 16.4%.

Turning to `Cc1ccc(S/C(=N\S(=O)(=O)c2ccc(Cl)cc2)c2ccccc2)cc1`, the activity change (PNC), negative = inhibition was -26.8%.

With `O=C1NC(c2ccccc2)=NC1(Nc1ccccn1)C(F)(F)F` (configuration not stated), the activity change (PNC), negative = inhibition is 23.3%.

As to `CC1=C(C(=O)Nc2cc(C)ccn2)C(c2cnn(C)c2)C2=C(CC(c3ccccc3)CC2=O)N1` (configuration not stated), the activity change (PNC), negative = inhibition was 20.8%.

Regarding `CCC(NC(=O)c1ccccc1NC(=O)c1ccccc1)C(=O)NNC(=O)CSc1nc2ccccc2o1` (configuration not stated), the activity change (PNC), negative = inhibition was -4.05%.

Regarding `COc1ccc(/C=C/C(=O)Nc2ccc3c(c2)OCCO3)cc1OC`, the activity change (PNC), negative = inhibition is -11.1%.

Turning to `CCCCOC(=O)c1[nH]c(C)c(C(=O)OC)c1C`, the activity change (PNC), negative = inhibition is -88.2% (active).

In the case of `OC(COCc1ccco1)CN1CCN(c2ccccc2)CC1` (configuration not stated), the activity change (PNC), negative = inhibition was -85.3% (active).

Regarding `COc1ccc(S(=O)(=O)N2CCCCC2)cc1Br`, the activity change (PNC), negative = inhibition is -11%.

`O=c1cc(CN2CCN(S(=O)(=O)/C=C/c3ccccc3)CC2)c2ccc(O)cc2o1`: the activity change (PNC), negative = inhibition was -11.6%.

On to `CCNc1ccc(C(=O)OCC(=O)N2c3ccccc3NC(=O)C2(C)C)cc1[N+](=O)[O-]`, for which the activity change (PNC), negative = inhibition is -112% (active).

For `CC1=C(C(=O)Nc2ccccc2)C(c2cccs2)C(C#N)=C(SCC#N)N1` (configuration not stated), the activity change (PNC), negative = inhibition is -107% (active).

Regarding `CCc1ccc(C(=O)OCC(=O)Nc2cccc(S(=O)(=O)NC3=NCCCCC3)c2)cc1`, the activity change (PNC), negative = inhibition was 14.5%.

For the compound `CCN(CC)CCn1c(/N=C/c2cc(Br)ccc2O)nc2ccccc21`, the activity change (PNC), negative = inhibition is 21.6%.

In the case of `COc1cc(/C=C/C(=O)N2c3ccccc3Sc3ccc(C(F)(F)F)cc32)cc(OC)c1OC`, the activity change (PNC), negative = inhibition was -24.5%.

For `Cc1ccc(-c2nc(CS(=O)CC(=O)N3CCN(c4ncccn4)CC3)c(C)o2)cc1` (configuration not stated), the activity change (PNC), negative = inhibition is 11.5%.

On to `Cc1nn(Cc2ccc(F)cc2)c(C)c1NC(=O)c1noc2c1CCc1ccccc1-2`, for which the activity change (PNC), negative = inhibition was -5.67%.

Regarding `CCN1CN(Cc2ccccc2)CNC1=S`, the activity change (PNC), negative = inhibition was -4.78%.

In the case of `Brc1ccc(OCCn2ccnc2)cc1`, the activity change (PNC), negative = inhibition is -118% (active).

In the case of `COC(=O)NNC(=O)C1CCC(C)CC1` (configuration not stated), the activity change (PNC), negative = inhibition was 21.6%.

Take `Cc1ccc(-n2nc3cc(C)c(NC(=O)c4cccnc4)cc3n2)cc1`: the activity change (PNC), negative = inhibition is 22.4%.

For the compound `O=[N+]([O-])c1cc(S(=O)(=O)N2CCCC2)ccc1NN=C1CCCC1`, the activity change (PNC), negative = inhibition was 27.5%.

Consider `CN(C)/C(=N\OC(=O)c1ccccc1)c1nonc1N`, for which the activity change (PNC), negative = inhibition is 6.05%.

Consider `CCOC(=O)c1c(NC(C)=O)sc2c(O)c(Br)ccc12`, for which the activity change (PNC), negative = inhibition was -80.8% (active).

With `CN(C)S(=O)(=O)c1ccc(N2CCCC2=O)c([N+](=O)[O-])c1`, the activity change (PNC), negative = inhibition was 43.2%.

For `CC(=O)c1ccc(Oc2cc(C)nc(-n3nc(C)cc3C)n2)cc1`, the activity change (PNC), negative = inhibition was -86.2% (active).

Take `O=C(Cc1cccs1)Nc1cccc(-c2nc3ccccc3[nH]2)c1`: the activity change (PNC), negative = inhibition was 3.35%.

As to `COC(=O)c1ccc(CSc2nc3ccccc3c(=O)n2-c2cccc(OC)c2)o1`, the activity change (PNC), negative = inhibition is 7.85%.

Consider `CC(=O)Nc1ccc(N2CCOCC2)c(C(=O)Nc2cccc(C)c2)c1`, for which the activity change (PNC), negative = inhibition is -7.92%.

As for `O=C(CNCCO)NC12CC3CC(CC(C3)C1)C2`, the activity change (PNC), negative = inhibition is 20.6%.

For `COc1cc(NS(=O)(=O)c2ccc(N=Cc3c(C)[nH]n(-c4ccccc4)c3=O)cc2)nc(OC)n1`, the activity change (PNC), negative = inhibition is -26.4%.

As for `Cc1cc(C)nc(NC(=O)c2cccc([N+](=O)[O-])c2)c1`, the activity change (PNC), negative = inhibition was 69%.

Regarding `CCC1=NN(C(=O)Cc2ccc([N+](=O)[O-])cc2)C(O)(c2ccc(Br)cc2)C1` (configuration not stated), the activity change (PNC), negative = inhibition is 99.6%.

`CS(=O)(=O)N(CC(=O)N1CCN(Cc2ccc3c(c2)OCO3)CC1)c1ccc2c(c1)OCO2`: the activity change (PNC), negative = inhibition is -4.43%.

For `CCN(CC)c1ccc(C2C3CCCCC3(O)CCN2CC(=O)Nc2ccccc2)cc1` (configuration not stated), the activity change (PNC), negative = inhibition is -22.9%.

As to `Cc1ccc(N(CC(=O)Nc2cccc(N(C)S(C)(=O)=O)c2)S(C)(=O)=O)cc1`, the activity change (PNC), negative = inhibition was 24.2%.

Consider `Cc1cc(NC(=O)c2cccc(N3C(=O)CCC3=O)c2)no1`, for which the activity change (PNC), negative = inhibition was -7.91%.

Regarding `O=C(COc1ccc(Cl)cc1)Nc1ccccc1CO`, the activity change (PNC), negative = inhibition is -92.3% (active).

Take `O=c1[nH]cnc2c1c(-c1ccccc1)cn2-c1ccc(F)cc1`: the activity change (PNC), negative = inhibition was -108% (active).

In the case of `O=C(c1ccc(Cl)c(Cl)c1)N1CCCC1`, the activity change (PNC), negative = inhibition was 50.1%.

As for `O=C(Nc1ccc([N+](=O)[O-])cc1)C1(c2ccccc2)CCOCC1`, the activity change (PNC), negative = inhibition is 5.8%.

For the compound `CC(C)n1c(C(O)c2ccccc2)nc2ccccc21` (configuration not stated), the activity change (PNC), negative = inhibition is 24.7%.

As for `CC1Cc2ccccc2N1C(=O)CSc1nc2ccccc2o1` (configuration not stated), the activity change (PNC), negative = inhibition was 31.3%.

Take `CCn1nc(C(=O)OCC(=O)N2c3ccccc3CC2C)c2ccccc2c1=O` (configuration not stated): the activity change (PNC), negative = inhibition is -8.81%.

Take `Cc1ccc(Cc2cnc(N)s2)o1`: the activity change (PNC), negative = inhibition was -17.8%.
